Assay results as given in PubChem BioAssay (NCATS).
Records with an inconclusive call do not appear. Where a call stands in place of a potency, no number is given. Unmarked numbers belong to inactive results. The source made the active and inactive calls. Calls come from the whole dose curve; as a rule, active = well fitted inhibition curve with a large enough effect; inconclusive = small, poorly fitted or top-dose-only effect; inactive = flat fitted curve, though single readings scatter.

Legend:
[1] = qHTS profiling for inhibitors of Plasmodium falciparum proliferation (AID 504749); note: nearly all actives have a fitted effect of over 60% in size; conditions: P. falciparum in erythrocytes, SYBR Green DNA, 72 h
Method in brief: (§1)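 SYBR Green fluorescence of parasite DNA, read after lysis and overnight dark incubation, measured growth over 72 h in erythrocyte culture at 0.3% parasitemia and 2.5% hematocrit. Data normalised to DMSO and 0.29 uM artemisinin, with plate-drift correction.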

3D7 = assay: as above; conditions: P. falciparum in erythrocytes, SYBR Green DNA, 72 h; series mostly up to 28.7 µM
Method in brief: as §1

AA1029 = assay: as above; conditions: P. falciparum in erythrocytes, SYBR Green DNA, 72 h; series mostly up to 28.7 µM
Method in brief: as §1

AS120 = assay: as above; conditions: P. falciparum in erythrocytes, SYBR Green DNA, 72 h; series mostly up to 28.7 µM
Method in brief: as §1

ATS189 = assay: as above; conditions: P. falciparum in erythrocytes, SYBR Green DNA, 72 h; series mostly up to 28.7 µM
Method in brief: as §1

ATS95 = assay: as above; conditions: P. falciparum in erythrocytes, SYBR Green DNA, 72 h; series mostly up to 28.7 µM
Method in brief: as §1

C2A = assay: as above; conditions: P. falciparum in erythrocytes, SYBR Green DNA, 72 h; series mostly up to 28.7 µM
Method in brief: as §1

CP185 = assay: as above; conditions: P. falciparum in erythrocytes, SYBR Green DNA, 72 h; series mostly up to 28.7 µM
Method in brief: as §1

CP191 = assay: as above; conditions: P. falciparum in erythrocytes, SYBR Green DNA, 72 h; series mostly up to 28.7 µM
Method in brief: as §1

CP192 = assay: as above; conditions: P. falciparum in erythrocytes, SYBR Green DNA, 72 h; series mostly up to 28.7 µM
Method in brief: as §1

CP194 = assay: as above; conditions: P. falciparum in erythrocytes, SYBR Green DNA, 72 h; series mostly up to 28.7 µM
Method in brief: as §1

7G8 = assay: as above; conditions: P. falciparum in erythrocytes, SYBR Green DNA, 72 h; series mostly up to 28.7 µM
Method in brief: as §1

[2] = at 28.7 µM (top of the series), parasite line A
[3] = at 28.7 µM (top of the series), parasite line B
[4] = at 12.8 µM (top of the series), parasite line A
[5] = at 12.8 µM (top of the series), parasite line B
Potency is the fitted concentration of half-maximal effect.

Structure (SMILES)	activity, negative = inhibition [1, 2]	activity, negative = inhibition [1, 3]	Potency (3D7)	Potency (AA1029)	Potency (AS120)	Potency (ATS189)	Potency (ATS95)	Potency (C2A)	Potency (CP185)	Potency (CP191)	Potency (CP192)	Potency (CP194)	Potency ([1]; parasite line A)	Potency ([1]; parasite line B)	Potency (7G8)	activity, negative = inhibition [1, 4]	activity, negative = inhibition [1, 5]
CC(C)(C)CC(C)(C)c1ccc(OCCO)cc1	-21%	-13.8%	inactive	inactive	inactive	inactive	inactive	inactive	inactive	inactive	inactive	inactive	–	–	–	–	–
NC(=O)Oc1ccc(Cc2ccccc2)cc1	0.685%	4.41%	inactive	inactive	inactive	inactive	inactive	inactive	inactive	inactive	inactive	inactive	–	–	–	–	–
Cc1c(C)c2c(c(C)c1OC(=O)CCC(=O)O)CC[C@@](C)(CCC[C@H](C)CCC[C@H](C)CCCC(C)C)O2	-10.9%	4.87%	–	inactive	inactive	inactive	inactive	inactive	inactive	inactive	inactive	inactive	–	–	–	–	–
CSc1nc2cc(Oc3cccc(Cl)c3Cl)c(Cl)cc2[nH]1	–	–	–	11.2 µM (active)	11.2 µM (active)	6.31 µM (active)	8.91 µM (active)	–	11.2 µM (active)	3.98 µM (active)	–	13.5 µM (active)	3.98 µM (active)	11.2 µM (active)	8.91 µM (active)	–	–
O=C(O)CCC/C=C\C[C@@H]1[C@@H](/C=C/[C@@H](O)COc2cccc(C(F)(F)F)c2)[C@H](O)C[C@@H]1O	-5.12%	-7.34%	inactive	inactive	inactive	inactive	inactive	inactive	inactive	inactive	–	inactive	–	–	–	–	–
CCSc1ccc2c(c1)N(CCCN1CCN(C)CC1)c1ccccc1S2	–	–	inactive	inactive	inactive	inactive	inactive	inactive	inactive	inactive	inactive	inactive	–	–	–	14.2%	7.58%
CS(=O)(=O)c1ccc([C@@H](O)[C@@H](COC(=O)CN)NC(=O)C(Cl)Cl)cc1	-27.9%	-23.7%	inactive	–	inactive	inactive	–	–	–	inactive	inactive	–	–	–	–	–	–
CN(C)c1ccc(C(=C2C=CC(=[N+](C)C)C=C2)c2c(O)c(S(=O)(=O)[O-])cc3cc(S(=O)(=O)O)ccc23)cc1	-15.9%	-17.8%	inactive	inactive	inactive	inactive	inactive	inactive	inactive	inactive	inactive	inactive	–	–	–	–	–
CO/N=C(/C(=O)N[C@@H]1C(=O)N2C(C(=O)O)=C(COC(N)=O)CS[C@H]12)c1ccco1	6.01%	2.26%	inactive	inactive	inactive	inactive	inactive	inactive	inactive	inactive	inactive	inactive	–	–	–	–	–
O=C(O)CCC/C=C\C[C@@H]1[C@@H](/C=C/[C@@H](O)COc2cccc(Cl)c2)[C@H](O)C[C@@H]1O	11.9%	-6.6%	inactive	inactive	inactive	inactive	inactive	inactive	inactive	inactive	inactive	inactive	–	–	–	–	–
CC(C)OC(=O)Nc1ccc2nc(-c3cscn3)[nH]c2c1	1.15%	-9.28%	inactive	inactive	inactive	inactive	inactive	–	inactive	inactive	inactive	inactive	–	–	–	–	–
CC(=O)[C@H]1CC[C@H]2[C@@H]3C=CC4=CC(=O)CC[C@@]4(C)[C@H]3CC[C@]12C	–	–	–	inactive	inactive	inactive	inactive	inactive	inactive	inactive	inactive	inactive	–	–	inactive	0.59%	-8.1%
C[C@]12CCC(=O)C[C@@H]1CC[C@@H]1[C@@H]2CC[C@]2(C)C=CC[C@@H]12	-20.9%	-5.73%	inactive	inactive	inactive	inactive	inactive	inactive	inactive	inactive	inactive	inactive	–	–	–	–	–
O.O.O.O.O.O.O.O=S(=O)([O-])[O-].[Co+2]	–	–	–	8.91 µM (active)	5.01 µM (active)	11.2 µM (active)	5.01 µM (active)	12.6 µM (active)	12.6 µM (active)	8.91 µM (active)	–	7.57 µM (active)	11.2 µM (active)	8.91 µM (active)	2.82 µM (active)	–	–
O=C(OCc1ccccc1)c1ccc(O)cc1	10.7%	11.3%	inactive	inactive	inactive	inactive	inactive	inactive	inactive	inactive	inactive	inactive	–	–	–	–	–
OC1OC[C@@H](O)[C@H](O)[C@@H]1O (stereo partly drawn)	-2.48%	–	inactive	inactive	inactive	inactive	inactive	inactive	inactive	inactive	inactive	inactive	–	–	inactive	–	–
CN(C)CCC=C1c2ccccc2C(C)(C)c2ccccc21	–	–	inactive	–	–	inactive	–	–	–	–	inactive	–	–	–	7.94 µM (active)	–	–
Cn1c(=O)c2c(ncn2CCOC(=O)C(C)(C)Oc2ccc(Cl)cc2)n(C)c1=O	-0.561%	–	inactive	–	–	–	–	–	–	–	inactive	inactive	–	–	inactive	–	–
O=C(c1cc2ccccc2o1)N1CCN(Cc2ccccc2)CC1	–	–	–	–	8.91 µM (active)	–	–	inactive	–	–	inactive	–	7.94 µM (active)	–	7.94 µM (active)	–	–
c1ccc2c(c1)Sc1ccccc1N2CCN1CCCC1	–	–	11.2 µM (active)	7.94 µM (active)	7.08 µM (active)	8.91 µM (active)	8.91 µM (active)	–	10 µM (active)	–	–	13.5 µM (active)	–	–	7.08 µM (active)	–	–
CCCCCCCCCCCCCCCCCC[N+](C)(C)CCC[Si](OC)(OC)OC	12.9%	–	inactive	inactive	inactive	inactive	inactive	inactive	inactive	inactive	inactive	inactive	–	–	inactive	–	–

Structure (SMILES)	activity, negative = inhibition [1, 2]	activity, negative = inhibition [1, 3]	Potency (3D7)	Potency (AA1029)	Potency (AS120)	Potency (ATS189)	Potency (ATS95)	Potency (C2A)	Potency (CP185)	Potency (CP191)	Potency (CP192)	Potency (CP194)	Potency ([1]; parasite line A)	Potency ([1]; parasite line B)	Potency (7G8)	activity, negative = inhibition [1, 4]	activity, negative = inhibition [1, 5]
O=C(Nc1ccc(O)cc1)c1ccccc1O	12.3%	–	inactive	inactive	–	inactive	inactive	inactive	inactive	inactive	inactive	inactive	–	–	–	–	–
N[C@@H](Cc1cc(I)c(Oc2ccc(O)c(I)c2)c(I)c1)C(=O)O	-3.92%	–	inactive	–	–	–	–	inactive	inactive	–	inactive	–	–	–	12.6 µM (active)	–	–
CCCCCc1ccc(C)cc1O	-9.62%	–	inactive	inactive	inactive	inactive	inactive	inactive	inactive	inactive	inactive	inactive	–	–	12.6 µM (active)	–	–
NC(N)=NCC1COc2ccccc2O1 (stereo not drawn)	–	–	inactive	–	inactive	inactive	inactive	–	inactive	–	inactive	–	–	–	–	–	–
CCCCCCCCCCCCCCCCOCCOCCOCCOCCOCCOCCOCCOCCOCCOCCOCCOCCOCCOCCOCCOCCOCCOCCOCCOCCO	–	–	–	–	14.1 µM (active)	–	11.2 µM (active)	–	–	–	–	–	15.8 µM (active)	–	5.62 µM (active)	–	–
O=C1c2ccccc2C(=O)C1c1ccc(Cl)cc1	10.7%	–	inactive	inactive	inactive	inactive	inactive	inactive	inactive	inactive	inactive	inactive	–	–	inactive	–	–
CN(C)C(=O)CCSC(SCCC(=O)O)c1cccc(/C=C/c2ccc3ccc(Cl)cc3n2)c1 (stereo not drawn)	–	–	–	–	10 µM (active)	–	–	–	–	–	inactive	–	–	–	8.91 µM (active)	–	–
CC(CN(C)C)CN1c2ccccc2Sc2ccc(C(F)(F)F)cc21 (stereo not drawn)	–	–	inactive	–	11.2 µM (active)	–	–	–	–	8.91 µM (active)	inactive	–	11.2 µM (active)	–	10 µM (active)	–	–
C#C[C@]1(O)CC[C@@H]2[C@H]3CCC4=CC(=O)CC[C@H]4[C@H]3C(=C)C[C@@]21CC	–	–	–	inactive	inactive	inactive	inactive	inactive	inactive	–	0.379 µM (active)	0.536 µM (active)	–	–	–	–	–
Nc1ccc(N=Nc2ccccc2)c(N)n1	–	–	inactive	inactive	inactive	inactive	inactive	–	inactive	–	inactive	inactive	10 µM (active)	–	inactive	–	–
CCN(CC)CCC(=O)N1c2ccccc2Sc2ccc(Cl)cc21	–	–	–	–	–	inactive	–	–	–	–	inactive	–	–	–	8.91 µM (active)	–	–
CC(=O)Nc1ccc(NC(=S)NC(=O)c2ccc(C(C)(C)C)cc2)cc1	–	-2.21%	11.2 µM (active)	–	inactive	inactive	–	inactive	inactive	inactive	inactive	inactive	–	–	8.91 µM (active)	–	–
CCCC(CCC)C(=O)OC1C[C@H]2CC[C@@H](C1)[N+]2(C)C (stereo partly drawn)	–	–	–	11.2 µM (active)	–	–	–	–	–	–	–	–	5.62 µM (active)	–	11.2 µM (active)	–	–
O=C(OCc1ccccc1)c1cccnc1	-26.7%	–	inactive	inactive	inactive	inactive	inactive	inactive	inactive	–	inactive	–	–	–	inactive	–	–
O=c1n(CC2CO2)c(=O)n(CC2CO2)c(=O)n1CC1CO1 (stereo not drawn)	–	-29.5%	–	–	inactive	inactive	–	–	–	–	–	–	–	–	12.6 µM (active)	–	–
CCOC(=O)Cc1ccc(-c2ccccc2)cc1	8.04%	–	inactive	–	inactive	inactive	inactive	inactive	inactive	–	–	inactive	–	–	inactive	–	–
Cc1cc(-c2ccc(N=Nc3c(S(=O)(=O)O)cc4cc(S(=O)(=O)O)cc(N)c4c3O)c(C)c2)ccc1N=Nc1c(S(=O)(=O)O)cc2cc(S(=O)(=O)O)cc(N)c2c1O	–	–	inactive	inactive	14.1 µM (active)	–	inactive	inactive	–	inactive	inactive	–	–	–	–	–	–
CC(=O)Nc1c(I)c(C(=O)O)c(I)c(N(C)C(C)=O)c1I	–	-11.8%	inactive	inactive	–	inactive	inactive	inactive	inactive	inactive	inactive	inactive	–	–	inactive	–	–
OC/C=C/c1ccccc1	-0.356%	–	inactive	inactive	inactive	inactive	inactive	inactive	inactive	inactive	inactive	inactive	–	–	inactive	–	–
OCc1ccccc1	–	-27.8%	–	inactive	–	–	–	inactive	inactive	–	inactive	inactive	–	–	2.82 µM (active)	–	–
CN1CCCC(CN2c3ccccc3Sc3ccccc32)C1 (stereo not drawn)	–	–	inactive	10 µM (active)	12.6 µM (active)	–	–	–	–	–	inactive	–	–	–	11.2 µM (active)	–	–
